The values below come from paper PMC6212790, “How bacterial xenogeneic silencer rok distinguishes foreign from self DNA in its resident genome”.

In all, about 33,000 sequences were measured (“e-score”: median about -0.038, highest 2% from about 0.33 on). Only a selection was taken, and the highest values are over-represented in it overall.

The target in this assay is T1, GST-Rok-C97-191 (Bacillus subtilis subsp. subtilis str. …, UniProt O34857 97-191).
T1 sequence: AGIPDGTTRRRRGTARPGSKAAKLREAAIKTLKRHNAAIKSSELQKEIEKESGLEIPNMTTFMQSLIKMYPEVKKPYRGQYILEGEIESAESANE
The assay is described as follows: protein binding microarray; Rok is a gene silencer of Bacillus subtilis; high values mean tight binding. Particulars: protein: recombinant; tags: GST (pTH5325, pDEST15-Magic modified); dsDNA, one strand shown. A digest of the protocol: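 Every oligonucleotide joins a 25-mer constant primer to a 35-mer variable part drawn from a de Bruijn sequence of order 10, so each non-palindromic 8-mer appears at least 32 times and each palindromic 8-mer 16 times. The preference for every 8-mer is reported as a unitless, rank-based enrichment score (E-score). This score spans 0.5 for the most favored 8-mer to −0.5 for the most disfavored.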
As to GTCAAGTA, the binding signal was 0.157 E-score. With CGTCCCAA the figure was -0.181 E-score. With AATTTACC the figure was 0.345 E-score. Turning to ATTTCTGG, the binding signal was 0.0299 E-score. For the sequence CACAGGTA, the binding signal worked out at -0.0357 E-score. With ACTAGCAT the figure was 0.142 E-score; with CGACTATA, 0.122 E-score; with CGTAGATA, 0.21 E-score. With CCTTTCTA the figure was 0.108 E-score; with ATAATTAG, 0.354 E-score. Regarding AATTGTTA, the binding signal was 0.234 E-score. The same measure for ATCTAACA: 0.192 E-score; for ATACTCTC: 0.0157 E-score; for ATTGATAC: 0.22 E-score. Turning to ATTTATAA, the binding signal amounted to 0.294 E-score. For CTAATTAC, the binding signal worked out at 0.382 E-score.

In the case of ACTAATTG, the binding signal is 0.189 E-score. The same measure for AATAGATA: 0.32 E-score; for GAACAGAC: -0.0366 E-score; for AAAACCGA: 0.0507 E-score. The same measure for CTACTAGA: 0.293 E-score; for ATAGTTAA: 0.327 E-score.

On to AGTGGTAG, for which the binding signal was 0.378 E-score. With AAGATACA the figure was 0.151 E-score. The same measure for CGTTATCC: -0.0591 E-score; for CGTAGGTA: 0.336 E-score. The same measure for CATTCTAG: 0.202 E-score; for AGTACTAT: 0.367 E-score.

In the case of ACCTACCT, the binding signal came out at 0.154 E-score. With AAACTAAC the figure was 0.308 E-score. The same measure for GATAATAC: 0.21 E-score; for CGCTTCAC: -0.177 E-score; for ATTATCTG: 0.203 E-score. The same measure for AAGTTTCC: 0.148 E-score; for AAACGTTA: 0.0818 E-score; for CCAACCTA: -0.0204 E-score. Turning to GGGAAATA, the binding signal was determined as 0.229 E-score. The same measure for AGTCAAGG: -0.145 E-score; for TAAATTTA: 0.405 E-score. Take ATTTTACC: the binding signal was 0.322 E-score. The same measure for CATGTAAA: 0.25 E-score; for AGCGCCGG: -0.146 E-score; for CGACTCTA: -0.0898 E-score.

For the sequence GCGGCAGA, the binding signal was -0.0665 E-score. Take ACTACCCG: the binding signal amounted to 0.0272 E-score. With AAATACAT the figure was 0.359 E-score.

As for GGTTCAAC, the binding signal was -0.0853 E-score.

Consider TGAAGTAA, for which the binding signal was found to be 0.132 E-score. The same measure for ACTCACTG: 0.00942 E-score; for ACATGTAC: 0.331 E-score. Turning to ACTATTAC, the binding signal was 0.4 E-score. The same measure for ACGCTCAC: -0.0887 E-score. Turning to AGATATCT, the binding signal stood at 0.355 E-score. With AAAACTCC the figure was 0.137 E-score. With AAAGTAGC the figure was 0.261 E-score; with GATAGATA, 0.347 E-score. With ACATGACC the figure was 0.104 E-score; with AATAATAA, 0.371 E-score; with TAGTTATA, 0.39 E-score.

Regarding ATAGAAAT, the binding signal was 0.381 E-score.

On to TAGATAAA, for which the binding signal came to 0.292 E-score. The same measure for TACTATAA: 0.408 E-score; for GACTAGCA: 0.101 E-score; for CAGCAGGA: -0.178 E-score.

For the sequence ATAGTAAT, the binding signal turned out to be 0.396 E-score.

Consider AAGGGTGC, for which the binding signal is -0.165 E-score. The same measure for AATTTATG: 0.209 E-score; for ATTGATAA: 0.243 E-score.

For the sequence AAAAGTGG, the binding signal came out at 0.0303 E-score. Consider ATGGCACC, for which the binding signal was -0.0965 E-score.

Take ATGGTATC: the binding signal came out at 0.0289 E-score. The same measure for AAATAATA: 0.317 E-score; for GTGATATA: 0.245 E-score; for CCTTATTA: 0.0213 E-score. The same measure for AGTAGGTG: 0.127 E-score; for TGTAAACA: 0.079 E-score. With CTCCCATC the figure was -0.161 E-score; with AAATTGAT, 0.0406 E-score; with GAGGAACA, -0.114 E-score.

As to AATTTAAT, the binding signal is 0.321 E-score. The same measure for ACTAGAGA: 0.118 E-score; for GAAGCTGA: 0.014 E-score; for AAATTTAA: 0.299 E-score. With CCGTACTA the figure was 0.201 E-score; with TCAGCCGA, -0.0187 E-score; with CTAGAAAC, 0.34 E-score.

Consider TAATTATA, for which the binding signal turned out to be 0.386 E-score. With GTTTCTAA the figure was -0.0431 E-score; with TCCGAGCA, 0.113 E-score; with GATATAAC, 0.297 E-score. On to GGAAAACA, for which the binding signal is -0.00212 E-score. The same measure for AACATGTA: 0.237 E-score.

For the sequence CATAGATA, the binding signal is 0.297 E-score.

On to GTTACAGA, for which the binding signal was 0.21 E-score. With TAAACTAA the figure was 0.234 E-score; with GTACTGTA, 0.219 E-score. With CCGACAAC the figure was -0.076 E-score; with AAAGATAA, 0.33 E-score. The same measure for AAATTACC: 0.365 E-score; for GACTAGGA: -0.0139 E-score. As to ATAGTTGG, the binding signal was 0.00189 E-score. The same measure for CAATATAC: 0.243 E-score. The same measure for TACTACAA: 0.303 E-score. The same measure for ACGAACTA: 0.311 E-score; for GTGCTAGA: 0.197 E-score; for CCTACCAC: 0.251 E-score.

Turning to GAGTCCTA, the binding signal was -0.119 E-score.

With CCGTAGCA, the binding signal turned out to be 0.075 E-score.

In the case of AGGTAGTA, the binding signal is 0.328 E-score. With CCACTATC, the binding signal amounted to 0.0612 E-score. Turning to ACTAGTTA, the binding signal came to 0.448 E-score. With AGAACTAC the figure was 0.369 E-score; with AATTGGTC, -0.0353 E-score. The same measure for ATAGGTAG: 0.358 E-score; for CGTACTTA: 0.23 E-score; for CATTTACG: 0.0408 E-score. With TGAATTAA the figure was 0.0945 E-score; with AGCTTCTG, -0.0648 E-score. On to ACCCGTTG, for which the binding signal was -0.159 E-score. With AGAACTAT the figure was 0.268 E-score; with AACTATCA, 0.369 E-score. The same measure for TACTAGCA: 0.256 E-score; for AAGCTGTC: 0.0421 E-score.

In the case of CCTATGTA, the binding signal was 0.302 E-score. With AGAAACTA the figure was 0.377 E-score. The same measure for GAAATGCA: -0.0957 E-score.

In the case of TATAGACA, the binding signal is 0.00807 E-score.

For AGCTGAAC, the binding signal amounted to -0.0772 E-score. The same measure for GACTACAA: -0.00391 E-score. The same measure for AATATCTA: 0.343 E-score; for TACAAATA: 0.359 E-score; for TACAACAA: 0.353 E-score. Regarding CTAGCTAA, the binding signal came to 0.127 E-score. The same measure for AGCGGTAT: 0.237 E-score; for GAGTCTTA: -0.0226 E-score. With AAGCTACG the figure was 0.0766 E-score; with CTAGTTCC, 0.262 E-score. With CGATGACC the figure was -0.125 E-score; with AATTTATA, 0.373 E-score; with AAAACAAC, 0.116 E-score.

In the case of GATAGAGA, the binding signal stood at 0.104 E-score. With CCCGCTAC the figure was -0.0971 E-score; with TCATACCA, 0.0725 E-score; with GAGAAATA, 0.345 E-score. CGCTAGTC: the binding signal was -0.137 E-score.

Consider GTGCAAAA, for which the binding signal was 0.0465 E-score.

For TGCTGGAA, the binding signal is -0.107 E-score. The same measure for GTGTACTA: 0.16 E-score.

For CAGTTTCA, the binding signal was -0.125 E-score. With CGTTCCGA the figure was -0.149 E-score; with CTAGTTAA, 0.327 E-score. Turning to GGTAACGA, the binding signal was 0.0496 E-score.

For AATTATAG, the binding signal is 0.303 E-score. With AGTTCTAT the figure was 0.242 E-score. For GCTCGTAA, the binding signal was 0.0484 E-score. AATATTGT: the binding signal is 0.372 E-score. With CGATAAGC the figure was 0.0146 E-score. The same measure for AAAATACC: 0.357 E-score. CACAACTA: the binding signal is 0.199 E-score. The same measure for GAAATTCA: 0.106 E-score; for AATAGTTC: 0.343 E-score; for GACAAATA: 0.111 E-score. With TTGTAAAA, the binding signal is 0.265 E-score. For the sequence CCATCGGG, the binding signal was determined as -0.172 E-score. The same measure for CATAAAGC: -0.119 E-score. With ATTATATA the figure was 0.446 E-score; with CTAGTTGC, 0.23 E-score; with GGCATTCA, -0.0675 E-score.

With AAAATGTA, the binding signal is 0.316 E-score.

In the case of CATCTGAA, the binding signal came to -0.0216 E-score. On to AAGACCGG, for which the binding signal was -0.0043 E-score. The same measure for ACCTCGAT: 0.113 E-score.
